Compound activity from PubChem.
Hits are enriched below; roughly 6.9% of the tested compounds scored in any of these assays.
SW480 rereplic – A quantitative high throughput screen for small molecules that induce DNA re-replication in SW480 colon adenocarcinoma cells; Potency, µM (series often up to 46.1 µM), for inactives: top-dose re-replication activation, hits mostly activators; 1.8% of 340,000 active; SW480 DNA re-replication, Hoechst DNA content imaging, 48 h; also: potency is read from the fitted curve at half-maximal effect; % of control where 0% means no effect; nearly all actives have a fitted effect of over 55% in size
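First, 250 cells per well were seeded. Next, compound or vehicle (23 nL) was pinned in, plates sat 48 hr at 37 C. Finally Hoechst was added for 40 min before fluorescence scanning.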
IL-1B inflam inh – qHTS for Inhibitors of Inflammasome Signaling: IL-1-beta AlphaLISA Primary Screen | THP-1 LPS/ATP IL-1B secretion, AlphaLISA, 16 h; hits give low values | activity change, % at 57.5 µM | 4.7% of 360,000 active | AID 743279, 2014; in the data active = activity change below about -50%; inconclusive = mostly about -30% to -49%; also: % is scaled to controls: 0 for no effect and ±100 for the full control effect
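THP-1 cells pretreated 1 hr with compounds (up to 57.5 uM final), then stimulated with LPS (250 ng/mL final) plus ATP (1.25 mM final); secreted IL-1B measured by AlphaLISA after 16 hr, decreased signal indicating inhibition.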
MCF10A rerep – A quantitative high throughput screen for small molecules that induce DNA re-replication in MCF 10a normal breast cells. MCF 10A DNA re-replication, Hoechst nuclear intensity, 48 h. Potency, µM (top dose mostly 46.1 µM), for the others: at the top dose activity, positive = re-replication, hits mostly activators. 2.9% of 350,000 active; also: potency is read from the fitted curve at half-maximal effect; % of control where 0% means no effect; nearly all actives have a fitted effect of over 50% in size
Vif-APOBEC3G blk – qHTS for Inhibitors of Vif-A3G Interactions: qHTS. 0.076% of 410,000 active. Potency, µM (series often up to 46.1 µM), inactives show at the top dose activity, negative = active, actives largely listed as inhibitors. HeLa A3G-eYFP + Vif (tagged APOBEC3G with the HIV-1 protein that degrades it), YFP fluorescence, overnight; also: potency is read from the fitted curve at half-maximal effect; % is scaled to controls: 0 for no effect and ±100 for the full control effect; nearly all actives have a fitted effect of over 60% in size
Target sequence (Q9HC16 whole entry, looked up): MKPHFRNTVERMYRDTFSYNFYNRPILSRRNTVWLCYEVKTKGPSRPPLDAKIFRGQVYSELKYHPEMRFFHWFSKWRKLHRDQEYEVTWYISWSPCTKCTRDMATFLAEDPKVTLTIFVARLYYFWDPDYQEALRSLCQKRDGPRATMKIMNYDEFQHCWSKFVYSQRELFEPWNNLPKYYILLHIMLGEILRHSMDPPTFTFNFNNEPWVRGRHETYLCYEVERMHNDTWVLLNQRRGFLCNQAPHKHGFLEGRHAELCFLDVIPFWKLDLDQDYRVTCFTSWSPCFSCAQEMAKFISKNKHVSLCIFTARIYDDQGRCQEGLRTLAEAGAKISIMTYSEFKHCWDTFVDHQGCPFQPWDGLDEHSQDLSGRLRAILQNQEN
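HeLa cells stably expressing Vif and C-terminally eYFP-tagged A3G, seeded overnight at 37 deg C, then exposed to compound by pintool overnight at 37 deg C. Rise in yellow fluorescence (Ex 488/Em 500-530, Acumen) marks blocked Vif-driven A3G degradation.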
Giardia kill – Small Molecules that selectively kill Giardia lamblia: qHTS; Giardia lamblia trophozoite viability; activity change, % at 7.66 µM, hits read low; 0.15% of 340,000 active; in the data active = activity change below about -80%; inconclusive = between about -30% and that limit;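 also: parasites exposed to compound for two days anaerobically before the ATP read; % is scaled to controls: 0 for no effect and ±100 for the full control effect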
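Luminescence from cellular ATP indicates surviving trophozoites (100 cells/well) following 48 hrs anaerobic compound treatment at 37 deg C; signal develops 15-30 min at room temperature.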
Vif-A3F inh – qHTS for Inhibitors of Vif-A3F Interactions: qHTS; HeLa A3F-eYFP + Vif (tagged APOBEC3F with the HIV-1 protein that degrades it), YFP fluorescence increase; Potency, µM (series often up to 46.1 µM), inactives show top-dose activity, negative = active; 0.2% of 390,000 active; AID 602313, 2012; also: potency is read from the fitted curve at half-maximal effect; % of control where 0% means no effect; nearly all actives have a fitted effect of over 65% in size
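HeLa cells stably expressing A3F-eYFP plus Vif, plated and incubated overnight at 37 deg C, then exposed to compounds overnight at 37 deg C. Blocked degradation read as raised yellow fluorescence (Ex 488/Em 500-530).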
* hit, by the source's call; ? = inconclusive; . = no result shown. Unless noted, calls follow the shape of the dose curve; as a rule, active = well fitted curve in the direction sought with a large enough effect; inconclusive = small, poorly fitted or top-dose-only effect, or another doubt; inactive = no such curve, though single readings can be large; an effect the other way counts as inactive or inconclusive.

SMILES | SW480 rereplic | IL-1B inflam inh | MCF10A rerep | Vif-APOBEC3G blk | Giardia kill | Vif-A3F inh
O=C1Cc2c([nH]c3ccc(Br)cc23)-c2ccccc2N1 | 26% | -97* | 4.1µM* | -23% | 44 | ?
Oc1ccccc1/C=N/NC(=S)NC1CC2C=CC1C2 (centres undefined) | 26% | -100* | 10µM* | -18% | 16 | ?
Cc1ccc(-c2nn(-c3ccccc3)cc2C2SCC(=O)N2Cc2ccccc2)o1 (centres undefined) | 13% | -69* | ? | 1% | 17 | -12%
O=S(=O)(/N=S1\CC=CCN1S(=O)(=O)c1ccccc1)c1ccccc1 (centres undefined) | ? | -86* | 18µM* | 1% | -10 | -5%
CC(CCc1ccccc1)NC(=O)/C=C/c1ccc(Cl)cc1 (centres undefined) | -1% | -79* | 5% | 1% | 1 | -23%
COc1ccc(-c2cc(-c3ccccc3)c(C#N)c(S(C)=O)n2)cc1 (centres undefined) | ? | -96* | 5.2µM* | -2% | 0 | -8%
C=CCc1c(C)nc2nc(SCC(=O)Nc3ccc(OCC)cc3)nn2c1C | . | . | . | -2% | . | -7%
CC(C)Oc1ccc(CNC(=O)Cc2ccc(NC(=O)N3CCSc4ncccc43)cc2)cc1 | . | . | . | -12% | . | 1%
COc1cccc(CNC(=O)C(NS(=O)(=O)c2ccc3c(c2)oc(=O)n3C)C(C)C)c1 (centres undefined) | . | . | . | -2% | . | -5%
CCOc1ccc(NC(=O)NCCN2CCN(c3cccc(C)c3C)CC2)cc1 | ? | -3 | -11% | 0% | 8 | 0%
CCOC(=O)c1[nH]c(C)c(C(=O)OCC)c1C | -18% | -24 | 13% | 1% | -23 | 2%
COc1cc2ccccc2nn1 | -114% | 18 | -15% | -5% | -3 | -1%
O=C(Cn1ncc2c3ccccc3n(Cc3ccccc3F)c2c1=O)NCc1ccccc1Cl | . | . | . | -4% | . | -16%
C#Cc1cccc(Nc2nc(NCc3ccccc3OC)nc3ccsc23)c1 | . | -71* | . | -10% | . | .
Cc1nc2nc(SCC(=O)NCCCN3CCCC3)nn2c(C)c1Cc1ccccc1Cl | 0% | -54* | 18% | 2% | -2 | ?
CO[C@H]1CN(C)C(=O)c2cc(NC(=O)C3CCOCC3)ccc2OC[C@H](C)N(Cc2nccs2)C[C@H]1C | . | -62* | . | . | . | .
O=C(COc1ccccc1)NCC1CCCO1 (centres undefined) | -3% | 13 | 2% | 1% | -9 | -4%
CN(Cc1ccc(OC(F)F)cc1)C(=O)c1ccc(S(=O)(=O)N(C)c2ccccc2)cc1 | -11% | -18 | 12% | -1% | -4 | 2%
COCc1cc(C)nc2sc(C(=O)Nc3ccc(OC(F)(F)F)cc3)c(N)c12 | . | . | . | 1% | . | -5%
Cc1ccc(NCCC(=O)c2cccc([N+](=O)[O-])c2)cc1 | ? | 0 | 6.5µM* | -5% | -13 | 0%
Cc1cn(C)c(CC(=O)NCc2ccccc2Cl)c1C(=O)O | . | . | . | 1% | . | 5%
Cc1nn(-c2ccccc2Cl)c(Cl)c1/C=C(\C#N)C(N)=O | ? | -74* | ? | -6% | -11 | -2%
O=C(NNC1=Nc2cccc3cccc1c23)c1ccc(Br)cc1 | 18µM* | 55 | 15µM* | -26% | 1 | ?
O=C(COc1ccc(Br)cc1CO)Nc1ccc(S(=O)(=O)N2CCCC2)cc1 | 5% | -57* | 14% | 0% | 8 | 10%
Cc1cc([N+](=O)[O-])ccc1NCc1ccc2ccccc2c1 | -4% | 0 | -8% | 0% | 10 | -5%
SMILES | SW480 rereplic | IL-1B inflam inh | MCF10A rerep | Vif-APOBEC3G blk | Giardia kill | Vif-A3F inh
CC1(C)CC(NC(=O)c2coc(=O)c(Br)c2)CC(C)(C)N1 | ? | -15 | 18µM* | -9% | -3 | -6%
CN(C)c1ccc(CNC(=O)C2CCCN(S(=O)(=O)c3ccc4c(ccn4C)c3)C2)cc1 (centres undefined) | . | . | . | -15% | . | -8%
CCCOc1ccc(NC(=O)CC2C(=O)N(CC)C(=S)N2CCCN2CCN(Cc3ccccc3)CC2)cc1 (centres undefined) | ? | -100* | ? | -29% | 9 | 12%
O=C(O)c1cccc(Nc2nc3ccccc3nc2NS(=O)(=O)c2ccccc2)c1 | 1% | 20 | 14% | 0% | -1 | 7%
Oc1ccccc1-n1c(-c2ccccc2)ccc1-c1ccccc1 | 14% | -80* | 21µM* | -7% | -3 | -3%
COc1ccc(-c2ccc3c(c2)S(=O)(=O)c2cccc(C(=O)N4CCN(c5ccc(Cl)cn5)CC4)c2C3=O)cc1OC | 1% | 61 | 0% | 1% | 5 | 1%
O=C(NCc1ccccc1Br)c1cccc2c1C(=O)c1ccc(-c3ccc(OC(F)(F)F)cc3)cc1S2(=O)=O | -7% | 6 | -3% | -10% | 4 | ?
Cc1cc(C(=O)OCC(=O)N(C)c2c(N)n(Cc3ccccc3)c(=O)[nH]c2=O)c(C)n1-c1ccccc1 | -1% | -55* | 0% | -6% | -11 | 1%
O=C1NC(=Nc2ccccc2Cl)S/C1=C\c1cc([N+](=O)[O-])ccc1O | 1% | -26 | ? | 13µM* | -8 | ?
CCCCCNC(=O)C(C#N)c1nc2ccccc2nc1N1CCCC1 (centres undefined) | ? | 19 | 10µM* | -17% | -5 | 7.1µM*
COC(=O)c1cccc(C#CC(NP(=O)(c2ccccc2)c2ccccc2)c2ccccc2)c1 (centres undefined) | ? | -64* | ? | 0% | 0 | 1%
Cc1ccn2c(NCc3ccco3)c(-c3ccccc3)nc2c1 | . | . | . | . | -2 | .
COc1cc(Cl)ccc1OCc1cc(C(=O)N2C[C@]3(C)C[C@H]2CC(C)(C)C3)no1 | 7% | -14 | 21µM* | -7% | 8 | -6%
OC(CNC1CCCC1)COc1ccccc1Br (centres undefined) | 6% | -6 | 8% | 1% | -6 | -4%
O/N=C1\CCc2cc(Cl)ccc21 | -2% | 13 | 2% | -4% | -19 | 2%
Cc1ccc(NC(=O)Cn2nnc(C(=O)NCCc3ccccc3)c2N)cc1 | . | . | . | -4% | . | 2%
O=C(NCc1ccncc1)c1ccc(Oc2ccccc2)cc1 | 2% | -66* | 2% | 7% | -2 | 1%
CCCCOc1ccccc1Cn1c(=O)sc2ccccc21 | . | . | . | -2% | . | 4%
CCN=C(NS(=O)(=O)c1ccc(Br)cc1)c1ccc(Cl)cc1 | -73% | 5 | 1.8µM* | -4% | 13 | 2%
O=C(OCC(=O)c1c[nH]c2ccccc12)c1ccc([N+](=O)[O-])s1 | 21µM* | -8 | -12% | -1% | -16 | 6%
Cc1c(C(=O)Oc2cccc3cccnc23)cccc1[N+](=O)[O-] | ? | -66* | ? | -3% | 39 | 11%
